CHRM1 antagonist: antagonists of human M1 muscarinic receptor. 1.3% of 360,000 active. P11229. AID 588852. CHO-K1 hM1, Fluo-8 calcium fluorescence, ACh EC80 antagonist. inhibition, % at 3 µM;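 active = percent inhibition above its own plate's cutoff, namely the mean of that plate's compound wells plus 3 SD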;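 note: peak over basal fluorescence ratio during 140 s after agonist addition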
Target sequence (P11229 whole entry, looked up): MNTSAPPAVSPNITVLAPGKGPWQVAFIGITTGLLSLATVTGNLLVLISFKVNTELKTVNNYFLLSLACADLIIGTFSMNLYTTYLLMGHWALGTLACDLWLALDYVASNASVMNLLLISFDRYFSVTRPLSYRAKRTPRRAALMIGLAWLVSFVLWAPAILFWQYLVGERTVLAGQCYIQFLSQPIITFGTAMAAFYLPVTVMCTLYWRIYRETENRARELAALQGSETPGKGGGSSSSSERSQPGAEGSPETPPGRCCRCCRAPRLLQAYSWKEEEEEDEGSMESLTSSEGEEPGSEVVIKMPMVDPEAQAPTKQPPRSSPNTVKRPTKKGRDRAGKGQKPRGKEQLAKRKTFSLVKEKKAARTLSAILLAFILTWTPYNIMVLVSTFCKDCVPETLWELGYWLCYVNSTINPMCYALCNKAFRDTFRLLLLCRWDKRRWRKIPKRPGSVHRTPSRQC
M1 ag parental: counter-screen for M1 agonists: effect in parental CHO-K1 cells; activation, % at 3 µM; 0.48% of 360,000 active; Fluo-8 calcium fluorescence; scaled to maximal ATP response, vehicle zero; AID 602248; in the data active = activation above about 15%;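 note: untransfected CHO-K1 host cells lacking M1 receptor as counterscreen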
CHO-K1 Ca PAM: counter-screen for M1 PAMs: effect in parental CHO-K1 cells; ATP EC20, Fluo-8 calcium fluorescence; 0% at ATP EC20, 100% at ATP max; activation, % at 3 µM; 0.02% of 360,000 active;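 active = activation above the run cutoff, the mean activation of all test compounds plus 3 SD, cut at about 40% in these data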;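 note: peak over basal fluorescence ratio in a 140 s read after ATP addition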
CHO-K1 Ca antag: M1 antagonist counterscreen hit in parental CHO-K1 cells. ATP-induced calcium, Fluo-8 fluorescence. 0.6% of 360,000 active. AID 602250. inhibition, % at 3 µM;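 active = inhibition above a per-plate cutoff, the plate's mean sample inhibition plus 3 SD, cut at about 24% in these data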
CHRM1 agonist: human M1 muscarinic receptor agonism; P11229; CHO-K1 hM1, Fluo-8 calcium fluorescence, agonist mode; 0% DMSO, 100% acetylcholine EC100; activation, % at 3 µM; 0.33% of 360,000 active; AID 588814;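 active = activation above the run's mean compound activation plus 3 SD, cut at about 16% in these data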;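 note: peak over basal fluorescence ratio within a 140 s kinetic read after compound addition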
M1 PAM: human CHRM1 positive allosteric modulation. P11229. CHO-K1 hM1, Fluo-8 calcium fluorescence, ACh EC20; 0% = ACh EC20, 100% = maximal ACh. activation, % at 3 µM. 0.088% of 360,000 active; in the data active = activation above about 19%, passing the limit was not always enough
Large screens that a line does not name were inactive; ! = not active in a repeat. An excerpt weighted towards active compounds, which were near 2.3% of everything screened.

O=C(CSc1nc(C(F)(F)F)cc(=O)[nH]1)Nc1cccc2ccccc12	M1 PAM 24
COc1ccccc1C(=O)NC(=O)COC(=O)CN1C(=O)NC2(CCCCC2C)C1=O (stereo not given)	none
Cc1ccc([C@@H]2C[C@H]3[C@@H](CN2S(=O)(=O)c2ccc(C)cc2)C(=O)C[C@@H](c2ccc(Cl)cc2)N3S(=O)(=O)c2ccc(C)cc2)cc1	none
COc1ccccc1C(CNC(=O)c1ccco1)N1CCCC1 (stereo not given)	CHRM1 antagonist 73
CCOC(=O)C1CCCN(C(=O)Nc2ccccc2)C1 (stereo not given)	CHRM1 agonist 54
COc1ccc(N=Cc2oc3ccc4ccccc4c3c2O)cc1	M1 ag parental 24
CC(NCC(O)COc1ccc2ccccc2c1)c1ccccc1 (stereo not given)	M1 ag parental 16
COc1ccc(-n2nc(C(=O)NCC(=O)NCCC3=CCCCC3)c3ccccc3c2=O)cc1	none
COc1ccc2nc(C)cc(SCC(=O)O)c2c1	CHO-K1 Ca antag 24.0!
COc1cc(C(=O)O/N=C2\CCCc3c2ccc(OC)c3[N+](=O)[O-])cc(OC)c1OC	CHRM1 antagonist 25
O=[N+]([O-])c1ccc(-c2cnc(SC(c3ccccc3)c3ccccc3)[nH]2)cc1	CHRM1 antagonist 26
Fc1ccc(/C=C2\CCCC3=C2Nc2ncnn2C3c2ccc(F)cc2)cc1 (stereo not given)	CHRM1 antagonist 32
CCOC(=O)/C(=C/C=C1\Sc2cc(C)c(C)cc2N1CC)C(C)=O	CHRM1 antagonist 33, M1 ag parental 22, CHRM1 agonist 51
Cc1[nH]c(=S)[nH]c(=O)c1Cc1ccccc1	none
Cc1ccc(NC(=O)c2cc([N+](=O)[O-])ccc2N2CCOCC2)cc1S(=O)(=O)N(C)C	CHRM1 antagonist 52
CCN(C(=O)CN1C(=O)COc2ccc(S(=O)(=O)N3CCCCCC3)cc21)c1cccc(C)c1	M1 ag parental 35
CCOC(=O)c1ccc(N2C(=O)CC(N3CCCC(C)C3)C2=O)cc1 (stereo not given)	none
CCCCn1c(N)c(N(CC)C(=O)c2cc(OC)cc(OC)c2)c(=O)[nH]c1=O	M1 ag parental 16
CSc1ncc(CN2CCN(C3CCCC3)C(CCO)C2)cn1 (stereo not given)	CHRM1 antagonist 34
NC(=O)c1ccsc1NC(=O)COC(=O)c1cnccn1	none
O=C(Nc1ccccc1N1CCOCC1)c1ccc(S(=O)(=O)NCc2ccco2)cc1	none
C=CCn1c2ccccc2c2nnc(SCCN3CCCCC3)nc21	CHRM1 antagonist 53
CN1CCN(C(=O)C2CCN(c3ncc(C(F)(F)F)cc3Cl)CC2)CC1	CHRM1 antagonist 72.5
CCN(CC1CCCN(CCc2cccc(F)c2)C1)C(=O)c1ccc(CSC)o1 (stereo not given)	CHRM1 antagonist 61
COc1cccc(CN(C)C(=O)c2ccc(OCC(=O)Nc3cccc(C(F)(F)F)c3)c(OC)c2)c1	CHRM1 antagonist 40
CCCCC(Nc1ncnc2ccccc12)C(=O)O (stereo not given)	none
COc1ccc(C(=O)NCC(=O)OCC(=O)Nc2sccc2C#N)cc1OC	none
O=C(Nc1ccccc1F)c1c[nH]c(=O)[nH]c1=O	CHRM1 antagonist 39.5
CCOc1ccccc1C(=O)OC(C)C(=O)Nc1ccc(S(=O)(=O)N2CCCC2)cc1 (stereo not given)	CHRM1 antagonist 29, CHO-K1 Ca antag 25
CC(C)CCNC(=O)CN(CC1CCCO1)C(=O)CCC(=O)Nc1nccs1 (stereo not given)	M1 PAM 20
COc1ccc(S(=O)(=O)N(C)c2ccc(C(=O)N3CCC(C(N)=O)CC3)cc2)cc1	none
CN(C(=O)COC(=O)c1ccc([N+](=O)[O-])cc1N)c1ccccc1	none
CC1=C(C(=O)N2CCCCCC2)CC(CC(=O)NCCCCc2ccccc2)C(=O)N1Cc1ccccc1 (stereo not given)	none
O=C(Nc1ccc2c(c1)OCO2)c1ccccc1	none
OCCCc1n[nH]c(=S)n1-c1ccccc1	none
Cc1cc(Cl)c(OCCOCCN2CCCC(C)C2)c(Br)c1 (stereo not given)	CHRM1 antagonist 62
C[C@]12CCC(=O)C=C1[C@H](O)C[C@@H]1[C@@H]2[C@@H](O)C[C@@]2(C)[C@H]1CC[C@]2(O)C(=O)CO	CHO-K1 Ca antag 33
CC1CCCN(C2(O)C(=O)Nc3ccc([N+](=O)[O-])cc32)C1 (stereo not given)	none
COC(CNC(=O)C1CCCN(S(=O)(=O)c2c(C)noc2/C=C/c2cccs2)C1)OC (stereo not given)	M1 ag parental 15.5
N#CC1(NC(=O)COc2cc(F)ccc2[N+](=O)[O-])CCCCC1	none
CC(C)(C)Sc1ccc([N+](=O)[O-])cc1C(=O)Nc1ccncc1	none
Cn1cc(CNCc2ccc(OC(F)(F)F)cc2)c(-c2ccc3c(c2)OCCO3)n1	CHRM1 antagonist 33
CCCN1C2CCCC1CC(NC(=O)c1ccccc1OCC)C2 (stereo not given)	none
Cc1ccc(C(=O)O)cc1NC(=O)Nc1cccc2ccccc12	none
CSc1ccc(CN2CCC(Oc3ccc(C(=O)N4CCCC4)cc3)CC2)cc1	CHRM1 antagonist 87
CN(Cc1cn[nH]c1-c1cc2ccccc2o1)CC1CCOCC1	none
COc1cc(C)c(CN2CCC(Oc3ccc(C(=O)N4CCCC4)cc3)CC2)cc1C	none
CN(C)CCOCCOc1ccc(Cl)cc1C(C)(C)C	none
NC(=O)CC(NC(=O)c1cccc(Br)c1)c1ccc(NC2CCN(Cc3ccccc3)CC2)c([N+](=O)[O-])c1 (stereo not given)	CHRM1 antagonist 46
Cc1ccc(NC(=O)c2cc([N+](=O)[O-])ccc2N2CCOCC2)cc1C	none
COc1cccc(/C=C/C(=O)OCC(=O)Nc2nnc(-c3ccccc3)o2)c1	none
CCOc1ccc(NCc2cccn2-c2nnc(N3CCC(C(=O)NCCCN4CCCCC4CC)CC3)s2)cc1 (stereo not given)	CHRM1 antagonist 88
CN1CCC(N(C)CC(=O)Nc2ccc3c(c2)OC(F)(F)O3)CC1	CHRM1 antagonist 72.4
Cc1csc(N(C)C(=O)CSc2nnc(COc3cccc4ccccc34)o2)n1	CHO-K1 Ca PAM 61
COc1ccccc1C(=O)NC(=O)COC(=O)Cn1cnc2c1c(=O)n(C)c(=O)n2C	none
Cc1ccc(S(=O)(=O)Nc2cc3c4c(c2)CCN4C(=O)CC3)cc1	none
COc1cc(CN2CCc3ccc(NC(=O)CCc4ccccc4OC)cc3C2)ccc1O	none
Clc1ccc(OCCCN2CCCCC2)c(Br)c1	none
COc1ccc2[nH]cc(CCNC(=O)COc3cc(C)cc4oc(=O)cc(C)c34)c2c1	CHRM1 antagonist 31
CC(C)(C)n1nnnc1C(c1cccs1)N(Cc1ccccc1)Cc1ccco1 (stereo not given)	none
CCN(CC)C(CNC(=O)CSc1nnnn1-c1ccc(C)c(C)c1)c1ccco1 (stereo not given)	none
CN1CCN(C(=O)Nc2ccc3c(c2)N(C)C(=O)c2ccccc2S3)CC1	none
Cc1cc(NC(=O)CSc2nnnn2-c2ccccc2C)no1	CHRM1 antagonist 28.2
CCN=C(NCC)SC1CC(=O)N(c2ccc(F)cc2)C1=O (stereo not given)	CHRM1 antagonist 34.9
